Results as given in PubChem BioAssay.
The source made the active and inactive calls.

Experiments:
[1] = system: XIP peptide (Xip251-270) binding; test: small-molecule binders of XIP peptide, primary screen, biochemical, small-molecule microarray, fluorescence 635/667 nm, 0.1 µg/mL protein (AID 1182); details: fluorescent protein binding, 635 nm, higher = more signal, called active from +8 up or from −8 down
XIP peptide (Xip251-270) = test: small-molecule binders of XIP peptide, primary screen, biochemical, small-molecule microarray, fluorescence 635/667 nm, 0.5 µg/mL protein (AID 1183); details: small-molecule microarray binding, fluorescence 635 nm; higher = more signal
[2] = Plasmodium falciparum growth inhibition, primary screen, strain 3D7, DAPI fluorescence, 100 nL (AID 1184);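 further: parasites grown inside human red blood cells in medium with human serum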; details: P. falciparum 3D7 growth, 3 d, higher = more signal
[3] = target: Homeobox protein Hox-A13 (Mus musculus) (UniProt Q62424); test: inhibitors of HoxA13-DNA binding, primary screen, biochemical, fluorescence polarization, labeled oligonucleotide (AID 1185); details: 15 min, higher = more signal, called active from +8 up or from −8 down
Sequence of Homeobox protein Hox-A13 (Mus musculus) (Q62424 whole entry, looked up): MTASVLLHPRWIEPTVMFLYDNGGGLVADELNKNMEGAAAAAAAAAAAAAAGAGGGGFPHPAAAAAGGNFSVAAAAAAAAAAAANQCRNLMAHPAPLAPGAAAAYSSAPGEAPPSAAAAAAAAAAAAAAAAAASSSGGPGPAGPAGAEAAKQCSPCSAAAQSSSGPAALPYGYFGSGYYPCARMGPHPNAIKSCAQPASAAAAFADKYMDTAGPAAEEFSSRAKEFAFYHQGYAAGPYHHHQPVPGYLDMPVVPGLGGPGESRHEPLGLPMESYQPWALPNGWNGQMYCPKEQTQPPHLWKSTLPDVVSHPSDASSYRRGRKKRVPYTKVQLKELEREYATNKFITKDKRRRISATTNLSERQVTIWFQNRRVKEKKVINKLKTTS

Structure (SMILES) | composite z-score [1] | composite z-score (XIP peptide (Xip251-270)) | z-score [2] | z-score [3]
O=C1C[C@@H](O)[C@@H](O)[C@@H]2[C@@H]3C(=O)N(C4CCCCC4)C(=O)[C@@H]3CC[C@@H]12 | -0.08 (inactive) | 0.148 | 0.922 | 0.136 (inactive)
CC(C)(C)N1C(=O)[C@H]2[C@H]3[C@H](O)[C@H](O)CC(=NNC(=O)OCc4ccccc4)[C@H]3CC[C@H]2C1=O | -0.401 (inactive) | 0.764 | -1.37 | -3.42 (inactive)
CO[C@H]1COC(=O)CCC[C@H](C)[C@@H](OC)COC(=O)CC=C[C@@H]1C | -0.294 (inactive) | 0.003 | -0.809 | 0.544 (inactive)
C=CC[C@@H]1C=C[C@H](ON=C(C)CCN2CCCCc3nc(C)c(C)cc32)[C@@H](CO)O1 | -0.167 (inactive) | 0.143 | -0.784 | -4.55 (inactive)
COc1ccc(O[C@H]2C=C[C@@H](c3ccccc3)O[C@@H]2CON=C(C)CCN2CCCc3nc(C)c(C)cc32)cc1 | 0.301 (inactive) | 0.693 | -1.96 | -4.5 (inactive)
O=C1[C@H]2[C@H]3[C@H](O)[C@H](O)CC(=NOC[C@@H](O)COCc4ccco4)[C@@H]3CC[C@H]2C(=O)N1C1CCCCC1 | 0.288 (inactive) | 0.306 | 1.7 | -4.42 (inactive)
COC(=O)CC=C[C@@H](C)[C@@H](C=NOC(C)CN1CCCc2nc(C)c(C)cc21)NS(=O)(=O)c1ccc(C)cc1 (stereo partly drawn) | 0.364 (inactive) | 0.624 | 0.135 | -7.74 (inactive)
CCOC(=O)[C@H](CC(C)C)NC(=O)CCC1CC(OC(=O)NCc2ccc3c(c2)OCO3)CC2(CCCC(COC(=O)NCCOc3ccccc3)O2)O1 (stereo partly drawn) | 0.24 (inactive) | 0.368 | -1.87 | -6.24 (inactive)
CO[C@@H](C1CCCCC1)[C@@H](C)[C@H](OCc1cccc(Br)c1)[C@@H](C)CO | -0.0994 (inactive) | -0.0791 | -0.254 | -4.53 (inactive)
C#CCCCON=C1C[C@@H](O)[C@@H](O)[C@@H]2[C@@H]3C(=O)N(CC)C(=O)[C@@H]3CC[C@H]12 | 0.835 (inactive) | -0.423 | -0.263 | 0.0042 (inactive)
COc1ccc(COC(=O)NN=C2C[C@@H](O)[C@@H](O)[C@@H]3[C@@H]4C(=O)N(C[C@@H]5CCCO5)C(=O)[C@@H]4CC[C@@H]23)cc1 | -0.155 (inactive) | 0.744 | -0.0701 | 0.903 (inactive)
CO[C@H]1COC(=O)CCC[C@H](C)[C@H](OC)COC(=O)CC=C[C@@H]1C | 0.239 (inactive) | 0.0648 | -0.116 | -0.695 (inactive)
CC(=O)OC[C@H]1O[C@H](C#CCC2CCCCC2)C=C[C@@H]1OC(C)=O | 0.525 (inactive) | 0.392 | 0.951 | -5.27 (inactive)
CCOC(=O)[C@H](CC(C)C)NC(=O)CCC1CC(OC(=O)NCc2ccc3c(c2)OCO3)CC2(CCCC(COC(=O)NCCc3ccc(Cl)cc3)O2)O1 (stereo partly drawn) | -0.0891 (inactive) | 0.137 | -1.66 | -6.16 (inactive)
C#CCCCON=C1C[C@@H](O)[C@@H](O)[C@@H]2[C@@H]3C(=O)N(C4CCCCC4)C(=O)[C@@H]3CC[C@@H]12 | 0.481 (inactive) | 0.0169 | 0.204 | -4.64 (inactive)
COC(=O)[C@H](C)NC(=O)CCC1CC(OC(=O)NCCc2ccc(F)cc2)CC2(CCCC(COC(=O)NCc3ccccc3)O2)O1 (stereo partly drawn) | 0.166 (inactive) | 0.607 | -1.93 | -1.56 (inactive)
CC(C)=NO[C@H](C)c1cn([C@@H]2COC[C@H]2O)nn1 | 0.496 (inactive) | 0.0358 | 0.672 | 0.141 (inactive)
Cc1cc2c(nc1C)CCCCN2CC(O)CN1CCCc2nc(-c3ccc(Br)cc3)ccc21 (stereo not drawn) | -0.0362 (inactive) | 0.0985 | 0.528 | -4.77 (inactive)
O=C1CCCC=C1C(O)C1CCCCC1 (stereo not drawn) | -0.459 (inactive) | -0.11 | 0.247 | -0.0768 (inactive)
COC(=O)[C@H](C)NC(=O)CCC1CC(OC(=O)NCc2ccc3c(c2)OCO3)CC2(CCCC(COC(=O)NCCC(C)C)O2)O1 (stereo partly drawn) | 1.11 (inactive) | 0.106 | -0.489 | -6.3 (inactive)
O=C1[C@H]2CCn3c(=O)n(-c4ccccc4)c(=O)n3[C@H]2[C@H](O)[C@@H]2O[C@H]12 | -0.0756 (inactive) | 0.614 | -0.815 | -0.418 (inactive)
CCOC(=O)[C@H](Cc1ccccc1)NC(=O)CCC1CC(OC(=O)NCc2cccc3ccccc23)CC2(CCCC(COC(=O)NCCc3ccc(Cl)cc3)O2)O1 (stereo partly drawn) | 0.351 (inactive) | 0.568 | -1.93 | -5.98 (inactive)
